Source: PubChem (several laboratories)
BH1578 lux ind – induces V. cholerae light production without autoinducers. activation, % at 18.7 µM. actives 0.16% (n = 350,000). AID 588436. V. cholerae BH1578 lux reporter, luminescence, 6 h; in the data active = activation mostly above about 9.7%, no sharp cut-off
FBA Mtb inh – inhibitors of M. tuberculosis fructose-bisphosphate aldolase | inhibition, % at 1 µM | P9WQA3 | actives 2.3% (n = 360,000) | purified M. tuberculosis FBA, fluorescence read-out | AID 588726;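 note: 0% = vehicle and 100% = reference inhibitor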
Target sequence (P9WQA3 whole entry, looked up): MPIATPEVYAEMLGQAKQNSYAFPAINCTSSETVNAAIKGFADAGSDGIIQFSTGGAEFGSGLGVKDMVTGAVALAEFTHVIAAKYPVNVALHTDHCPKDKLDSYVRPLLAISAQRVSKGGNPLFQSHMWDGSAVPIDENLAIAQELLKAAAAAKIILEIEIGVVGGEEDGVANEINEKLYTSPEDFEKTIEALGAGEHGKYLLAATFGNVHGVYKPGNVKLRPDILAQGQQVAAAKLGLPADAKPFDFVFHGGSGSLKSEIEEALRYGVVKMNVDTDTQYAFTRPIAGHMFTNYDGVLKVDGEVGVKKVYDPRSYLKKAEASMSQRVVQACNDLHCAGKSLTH
GDH-TPI counter-1 – counter-screen for M. tuberculosis FBA inhibitors: GDH-TPI coupled enzymes. GDH-TPI coupled enzyme counterscreen, NADH absorbance. inhibition, % at 4.8 µM. actives 1.2% (n = 360,000). AID 588335; in the data active = inhibition above about 30%;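 note: 0% = DMSO wells and 100% = wells lacking the enzyme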
CCHF vOTU inh – CCHFV vOTU protease inhibition. Pep-AMC fluorescence. actives 0.55% (n = 370,000). inhibition, % at 11.5 µM; in the data active = inhibition above about 30%; note: 0% = vehicle wells with enzyme and 100% = no enzyme wells
Mtb FBA inh conf – confirmation of M. tuberculosis fructose-bisphosphate aldolase inhibitors; actives 78% (n = 5,600); AID 651616; inhibition, % at 1 µM; shares compounds with FBA Mtb inh; purified M. tuberculosis FBA, fluorescence read-out;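 note: 0% = vehicle wells and 100% = reference inhibitor wells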
GDH-TPI counter-2 – inhibits GDH-TPI coupling enzymes, flagging Mtb FBA hits. GDH-TPI coupled enzyme counterscreen, fluorescence. inhibition, % at 1 µM. AID 652141. shares compounds with FBA Mtb inh. actives 81% (n = 5,600); in the data active = inhibition above about 10%
Starred values were filed as active, the others as inactive; i = inactive; . = no result given; + = active, no number. A selection: hits, their analogues and other compounds. The true share with any hit is near 3.9%. Cut-off read from the data, not from the text of the source, unless noted: active = inhibition above about 27%; inactive = the rest.

SMILES	BH1578 lux ind	FBA Mtb inh	GDH-TPI counter-1	CCHF vOTU inh	Mtb FBA inh conf	GDH-TPI counter-2
COC(=O)c1oc(-c2ccccc2)nc1C	-0.5	3.2	0.9	2.5	.	.
CN(CCOc1ccccc1)C(=O)c1cc(S(=O)(=O)N2CCOCC2)ccc1Cl	-3.7	30.6*	7.6	-4.4	146.1*	115.6*
CCOc1c2ccc(C(=O)NCc3ccc(C)cc3)cc2nn1CC	i	67.3*	11.7	-51.7	66.9*	44.5*
O=C(NN1C(=O)NC2(CCCCC2)C1=O)c1ccc(-c2ccc(Cl)cc2)o1	-0.5	34.7*	8.4	-15.0	157.3*	123.6*
Cc1oc2ccccc2c1-c1cn2c(n1)SCC2	-1.8	102.4*	4.6	-121.0	51.8*	41.3*
CN(C)S(=O)(=O)c1cccc(NC(=O)COC(=O)c2ccc3ccccc3n2)c1	i	1.5	-9.2	0.8	.	.
C=CCn1c(-c2ccccc2)nc(=S)c2c1CCCC2	-0.3	4.2	-4.6	-9.9	.	.
COc1ccc2c(C)cc(=O)oc2c1	-0.5	54.7*	18.1	1.0	90.9*	61.1*
CN(C)c1nnc(-c2ccc(Cl)cc2)o1	i	66.4*	-4.6	-8.6	+	+
CCc1ccc2c(c1)C(C)=CC(C)(C)N2	.	-0.6	5.0	3.0	.	.
CCn1cc(C(=O)NCc2cccnc2)c(=O)c2cc(F)c(N3CCN(C(=O)c4ccco4)CC3)cc21	-0.9	47.7*	3.4	-16.7	52.9*	45.3*
COc1ccc(C(=O)NNC(=S)NC(=O)/C=C/c2cccs2)cc1	i	0.5	0.3	9.1	.	.
CCCC(=O)Nc1cc(OC)c(OC)cc1C(=O)O	-5.0	-2.6	-2.9	-2.0	.	.
CCO/C=C1\C(=O)N(c2ccccc2)C(=O)c2ccccc21	3.3	15.4	-6.2	.	.	.
Cc1ccc(C)c(NC(=O)Cn2nc([N+](=O)[O-])c(Br)c2C)c1	-0.4	2.0	-2.9	-7.7	.	.
COc1ccc(C2Nc3ccccc3C(=O)N2Cc2ccccc2)cc1COc1ccccn1 (stereo not given)	i	78.5*	-7.8	-89.5	63.8*	54.3*
O=C(c1cc2cc(Cl)ccc2[nH]1)N1CCN(c2ccc(F)cc2)CC1	-0.5	-0.1	14.7	16.2	.	.
CC(=O)c1sc2nc(SCC(=O)NCCc3ccccc3)[nH]c(=O)c2c1C	0.7	28.9*	52.6*	-4.4	77.0*	73.1*
Cc1csc(SCC(=O)N(C)CC(=O)Nc2ccc(F)cc2)n1	-1.1	27.9*	-5.7	.	29.5*	13.1*
CC1CCC(NC(=O)c2cc3c(=O)n(C)c4ccccc4c3n2C)CC1 (stereo not given)	i	4.4	9.9	0.9	.	.
COc1cccc(/C=N/Nc2nc(Nc3ccccc3)nc(-n3nc(C)cc3C)n2)c1O	i	1.5	-5.1	16.1	.	.
COc1ccc(S(=O)(=O)NCCc2ccncc2)cc1	i	-0.8	9.4	6.9	.	.
CCOCCn1c(=O)c2c(nc3n2CCCN3Cc2ccccc2)n(C)c1=O	-0.2	0.5	-1.3	-6.6	.	.
O=C(NCc1ccccn1)c1cc(-c2ccc(-c3ccccc3)cc2)nc2ccccc12	1.0	36.9*	16.3	-26.5	20.2	14.7*
O=S1(=O)NC(c2ccccc2)CC(CC2CCCCC2)O1 (stereo not given)	i	0.6	3.6	3.9	.	.
SMILES	BH1578 lux ind	FBA Mtb inh	GDH-TPI counter-1	CCHF vOTU inh	Mtb FBA inh conf	GDH-TPI counter-2
COc1ccc(C(CNC(=O)COc2ccc(Cl)c(C)c2)N2CCCCC2)cc1 (stereo not given)	-1.7	-2.7	4.3	-5.0	.	.
Nc1cc(Cl)ccc1C(=O)OCC(=O)N1CCCC1	-0.3	58.9*	5.4	-41.8	93.4*	83.5*
COc1ccc(-n2c(Cn3c(=O)sc4ccccc43)nnc2SCC(N)=O)cc1	-0.1	-2.2	-4.0	-1.2	.	.
Nc1nc2ccccc2nc1N	-2.9	50.6*	3.4	4.1	68.9*	60.7*
CCOc1c2ccc(C(=O)NCCCCc3ccccc3)cc2nn1CC	0.7	47.9*	11.2	-28.0	5.4	-1.2
COc1ccc(NC(=O)CC23CC4CC(CC(C4)C2)C3)cn1	-0.6	-3.7	-5.0	-4.8	.	.
O=C(Nc1ccncc1)c1cc(S(=O)(=O)N2CCOCC2)ccc1Cl	2.8	97.0*	1.4	-7.2	+	+
